For 17 compounds, growth results are on record in PubChem BioAssay (NCI).

The panel holds about 83,000 compounds, 20% with a hit somewhere; the sample as a whole holds those more often.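 Single-concentration screen, 48 h exposure, 96-well plates. Endpoint: percent growth. Below 10 = active.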 A number with no mark means an inactive call. The source made the active and inactive calls.

One experiment relates to SN12C renal. The experiment in a line: NCI-60 one-dose screen, 48 h (100 = growth as untreated, 0 = no growth, -100 = all killed). Particulars: 10 µM unless noted.
For the compound `CCCCCCCCC(=O)Nc1ccc(O)cc1`, the growth is 94.3%.

Regarding `COc1ccc(-c2nc(SCC(C)C)nc(Nc3ccccc3)c2C#N)cc1`, the growth is 60.2%.

In the case of `N#Cc1ccc(NC2c3ccccc3CC2O)cc1` (configuration not stated), the growth is 107%.

With `N#CCCCCCCCCCCC#N`, the growth is 105%.

For `CCOC(=O)c1ccc2n1CCCc1cnc(NC(C)=O)nc1-2`, the growth was 102%.

For `COc1ccc2c(N)ncc(C#Cc3cc(C(=O)Nc4ccc(CN5CCN(C)CC5)c(C(F)(F)F)c4)cnc3C)c2c1`, the growth was -45.4% (active).

In the case of `CCCCCCCCCCCC(=O)OC(C)C(=O)Nc1ccccc1` (configuration not stated), the growth is 93%.

For another experiment, the system named is UO-31 renal. The experiment is described as above. Particulars: 10 µM unless noted.
For `COc1ccccc1Cn1cc2c(c1)-c1oncc1CC2`, the growth was 31.6%.

For the compound `CC1=NN(c2cccc(Cl)c2)C(=O)/C1=C\c1cn(-c2nc(N3CCOCC3)nc(N3CCOCC3)n2)c2ccccc12`, the growth was 83.3%.

In the case of `NC(=O)c1c(Nc2ccccc2)nn2cc(-c3nc4ccccc4s3)c(N)nc12`, the growth was 81.3%.

Consider `O=C(N/N=C/c1coc2ccccc2c1=O)c1cc2oc(-c3ccccc3)cc2[nH]1`, for which the growth is 86.2%.

On to `CCCCCCCCCC[N+](C)(C)C`, for which the growth was 72.9%.

With `CCCCCCC(=O)C(C)C`, the growth is 92.3%.

Take `CCCC(=O)NNc1[nH]c(-c2ccc(OC)cc2)cc1C(=O)OCC`: the growth was 85.8%.

Regarding `O=C1c2cc([N+](=O)[O-])ccc2-c2cc(Cl)c(NC(=O)C(F)(F)F)cc21`, the growth is 93.2%.

On to `N=C(c1ccccc1)N(Cc1ccccc1)Cc1ccccc1`, for which the growth was 72.6%.

Take `CSCc1ncc(-c2ccc(C(F)(F)F)cc2)c(NC2CCCCCC2)n1`: the growth is 51.9% [25 µM].
